Drawing on PubChem BioAssay (NCI), this text covers growth for 15 compounds.

The panel holds about 83,000 compounds, 20% with a hit somewhere; the sample as a whole holds those more often.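 Note: values are percent growth. 100 is the growth of untreated cells, values between 100 and 0 indicate rising inhibition; between -100 and 0 indicates cell death.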 Values without a mark were called inactive. Active and inactive are the calls of the source. The calls were made as follows: active = growth percent below 10; inactive = the rest.

Test systems include SK-MEL-2 melanoma; EKVX NSCLC; UO-31 renal; TK-10 renal; ACHN renal; CAKI-1 renal; A498 renal; CCRF-CEM leukemia; MOLT-4 leukemia.
What all share (test): NCI-60 one-dose screen, 48 h (100 = growth as untreated, 0 = no growth, -100 = all killed)
Holding throughout (conditions): 10 µM

For the compound `O=C(O)CCCN1C(=O)NC2(C1=O)c1ccccc1-c1ccccc12`, the growth is 83.2% with SK-MEL-2 melanoma; 98.3% in the test on EKVX NSCLC; 88.4% in the test with UO-31 renal; 90.1% with TK-10 renal; 104% with ACHN renal; 98.4% in the test on CAKI-1 renal. The growth in the test with A498 renal is 101%; in the test on CCRF-CEM leukemia, 96.5%; in the test on MOLT-4 leukemia it was 101%.

As to `CCN(CC)CCOC(=O)c1ccc(NC(=O)Nc2cccc(Cl)c2)cc1`, the growth was 94.7% in the test on SK-MEL-2 melanoma; 99.2% in the test on EKVX NSCLC; 92.5% in the test on UO-31 renal; 96.1% in the test with TK-10 renal; 108% in the test with ACHN renal; 96.8% in the test with CAKI-1 renal. For the same compound, the results for the growth in the test with A498 renal, in the test with CCRF-CEM leukemia and in the test on MOLT-4 leukemia were 79.5%, -4.69% (active) and 84.9%, respectively.

On to `c1ccc(CC(NCCNC(Cc2ccccc2)c2ccccc2)c2ccccc2)cc1` (stereo not drawn), for which the growth in the test on SK-MEL-2 melanoma is 69.8%; with EKVX NSCLC, 23%; with UO-31 renal, 27.3%; in the test with TK-10 renal, 61.1%; in the test with ACHN renal, 20.6%; in the test on CAKI-1 renal, 7.43% (active). The growth with A498 renal was 61.8%; in the test with CCRF-CEM leukemia, 10.1%; in the test with MOLT-4 leukemia, -13.2% (active).

As for `COC(=O)[C@]12CC[C@@H](C)[C@H](C)[C@@H]1C1=CC[C@@H]3[C@@]4(C)C/C(=N\O)[C@H](O)[C@@]5(C)COC(=C45)C[C@@]3(C)[C@]1(C)CC2`, the growth with SK-MEL-2 melanoma is -91.3% (active); with EKVX NSCLC, -68.6% (active); with UO-31 renal, -85.6% (active); in the test on TK-10 renal, -91.2% (active); in the test with ACHN renal, -80.9% (active); with CAKI-1 renal, -80.7% (active). The growth in the test on A498 renal is -88.8% (active); in the test with CCRF-CEM leukemia, -49% (active); with MOLT-4 leukemia, -62.9% (active).

Take `N#Cc1ccc(-n2cnc(NC(=O)[C@H]3CCN(C#N)C3)c2)cc1`: the growth in the test on SK-MEL-2 melanoma was -31.7% (active); in the test on EKVX NSCLC, 20.4%; in the test with UO-31 renal, 18.6%; with TK-10 renal, 21.1%; in the test on ACHN renal, 11.8%; with CAKI-1 renal it was 34.9%. In addition, the growth in the test with A498 renal was -18.4% (active); with CCRF-CEM leukemia, 12.3%; in the test on MOLT-4 leukemia it was 9.28% (active).

`COc1ccc(COC(=O)CC(C)C)cc1`: the growth in the test with SK-MEL-2 melanoma was 101%; in the test on EKVX NSCLC it was 101%; in the test on UO-31 renal, 93.5%; in the test with TK-10 renal it was 90.6%; in the test with ACHN renal, 105%; in the test on CAKI-1 renal it was 98.7%. For the same compound, the growth is 117% in the test on A498 renal, 102% in the test with CCRF-CEM leukemia and 98.8% in the test on MOLT-4 leukemia.

In the case of `CC(C)c1[nH]nc2c(NCc3ccc(-c4ccccn4)cc3)nc(SCCN(C)C)nc12`, the growth in the test with SK-MEL-2 melanoma was -65.6% (active); in the test with EKVX NSCLC, -5.89% (active); with UO-31 renal, 16.7%; in the test on TK-10 renal, 6.52% (active); with ACHN renal, 7.84% (active); in the test on CAKI-1 renal, 18.9%. For the same compound, the growth is -66.3% (active) in the test on A498 renal, 1.67% (active) in the test with CCRF-CEM leukemia and -8.11% (active) in the test on MOLT-4 leukemia.

Consider `O=C1CC[C@@H](C(=O)N[C@H]2CSSC[C@@H](C(=O)NCCc3ccccc3)NC(=O)[C@H](Cc3ccccc3)NC(=O)[C@@H]3CCCN3C(=O)[C@@H]3CCCN3C2=O)N1`, for which the growth was 94.2% with SK-MEL-2 melanoma; 101% in the test with EKVX NSCLC; 99.1% with UO-31 renal; 86.9% in the test with TK-10 renal; 104% in the test on ACHN renal; 97.3% in the test with CAKI-1 renal. Besides, the growth with A498 renal is 91.2%; in the test with CCRF-CEM leukemia it was 69.4%; in the test with MOLT-4 leukemia, 85.8%.

Turning to `CCOc1ccc(-n2cc(-c3ccc(N(C)C)cc3)[n+]3c2CCCCC3)cc1`, the growth in the test with SK-MEL-2 melanoma was -7.29% (active); in the test on EKVX NSCLC, 14.1%; in the test with UO-31 renal it was 66.1%; in the test with TK-10 renal it was 8.78% (active); in the test on ACHN renal it was 22.2%; in the test with CAKI-1 renal, 60.9%. For the same compound, the values for the growth in the test with A498 renal, with CCRF-CEM leukemia and with MOLT-4 leukemia were -10.2% (active), 28.3% and 13.4%, respectively.

Consider `COc1ccc2nc(NC(=O)Nc3c(F)cccc3F)sc2c1`, for which the growth is 114% in the test with SK-MEL-2 melanoma; 102% in the test with EKVX NSCLC; 102% with UO-31 renal; 84.8% with TK-10 renal; 106% in the test with ACHN renal; 104% with CAKI-1 renal. The growth in the test with A498 renal was 87.9%; in the test on CCRF-CEM leukemia, 96.1%; in the test with MOLT-4 leukemia, 98.3%.

With `COc1ccc(-c2nc(SCC(=O)c3ccc(Br)cc3)[nH]c(=O)c2C#N)cc1`, the growth in the test on SK-MEL-2 melanoma is 103%; in the test with EKVX NSCLC, 107%; in the test on UO-31 renal, 86.3%; with TK-10 renal it was 99.6%; with ACHN renal, 122%; with CAKI-1 renal it was 99.9%. The growth in the test on A498 renal was 78.5%; in the test with MOLT-4 leukemia, 96.8%.

As for `O=CNc1c(Cl)cc2c(c1Cl)Cc1cc([N+](=O)[O-])ccc1-2`, the growth in the test with SK-MEL-2 melanoma was 38.1%; with EKVX NSCLC, 30.7%; with UO-31 renal it was 71.7%; in the test with TK-10 renal it was 90.3%; in the test on ACHN renal it was 68.7%; in the test on CAKI-1 renal, 82.1%. For the same compound, the growth in the test with A498 renal was 85.9%; in the test on CCRF-CEM leukemia, 14.7%; in the test on MOLT-4 leukemia, 33%.

`CC1(C)CC(=O)c2c(nc3ccc(Cl)cc3c2-c2ccccc2)C1`: the growth was 81.2% in the test on SK-MEL-2 melanoma; 95.9% in the test with EKVX NSCLC; 66% with UO-31 renal; 118% with TK-10 renal; 93.9% in the test with ACHN renal; 85.5% in the test on CAKI-1 renal. The figures for the growth in the test on A498 renal, in the test with CCRF-CEM leukemia and in the test on MOLT-4 leukemia were 115%, 49.5% and 68.2%, respectively.

As for `N#CN1CC[C@H](C(=O)Nc2ncc(-c3ccncc3)s2)C1`, the growth in the test with SK-MEL-2 melanoma was -36.1% (active); in the test with EKVX NSCLC, 1.46% (active); with UO-31 renal, 8.4% (active); in the test with TK-10 renal, -24.9% (active); in the test on ACHN renal it was 6.59% (active); in the test on CAKI-1 renal, 10%. Also, the figures for the growth in the test with A498 renal, in the test on CCRF-CEM leukemia and in the test on MOLT-4 leukemia were -49.4% (active), 7.15% (active) and -20.4% (active), respectively.

Consider `CCCCOCCOCCOCc1cc2c(cc1Br)OCO2`, for which the growth in the test with SK-MEL-2 melanoma was 92%; in the test with EKVX NSCLC, 104%; in the test with UO-31 renal it was 76.7%; with TK-10 renal, 96.3%; in the test on ACHN renal it was 98.8%; in the test with CAKI-1 renal it was 98.5%. For the same compound, the values for the growth with CCRF-CEM leukemia and with MOLT-4 leukemia were 99.8% and 92.3%, respectively.
